# Where a name gives a salt, the structure may show the parent alone.
# Assays:
# Conditions in all cases: treatment time: 24 h
# A549-ACTB-RAB5A [1] = experiment: lowest phenotypically active concentration; higher = less potent
# Outline: (§1)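 Two criteria together defined phenotypic activity: deviation and reproducibility. Deviation meant ≥3 of 4 wells beyond the 95th percentile of Euclidean distances in solvent control wells, and reproducibility meant a median replicate Pearson correlation above the 95th percentile of non-replicates. Wells had been treated for 24 h at 0.3, 1, 3 or 9 µM in fifteen gene-edited A549, HepG2 and WPMY1 reporter lines before live imaging.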
# A549-GM130-SQSTM1 [2] = experiment: as above
# Outline: as §1
# A549-TUBA1B-RELA [3] = experiment: as above
# Outline: as §1
# HepG2-ACTB-RAB5A [4] = experiment: as above
# Outline: as §1
# WPMY1-GM130-SQSTM1 [5] = experiment: as above
# Outline: as §1
# A549-ACTB-RAB5A [6] = experiment: phenotypically active (imaging signature differs from DMSO and reproducible) at any of 0.3-9 uM (binary (1 = active, 0 = inactive)); higher = active
# Outline: as §1
# A549-CANX-COX4 = experiment: as above
# Outline: as §1
# A549-GM130-SQSTM1 [7] = experiment: as above
# Outline: as §1
# A549-TP53BP1-CLTA = experiment: as above
# Outline: as §1
# A549-TUBA1B-RELA [8] = experiment: as above
# Outline: as §1
# HepG2-ACTB-RAB5A [9] = experiment: as above
# Outline: as §1
# HepG2-CANX-COX4 = experiment: as above
# Outline: as §1
# HepG2-GM130-SQSTM1 = experiment: as above
# Outline: as §1
# HepG2-TP53BP1-CLTA = experiment: as above
# Outline: as §1
# HepG2-TUBA1B-RELA = experiment: as above
# Outline: as §1
# WPMY1-ACTB-RAB5A = experiment: as above
# Outline: as §1
# WPMY1-CANX-COX4 = experiment: as above
# Outline: as §1
# WPMY1-GM130-SQSTM1 [10] = experiment: as above
# Outline: as §1
# WPMY1-TP53BP1-CLTA = experiment: as above
# Outline: as §1
# WPMY1-TUBA1B-RELA = experiment: as above
# Outline: as §1
Structure (SMILES),lowest phenotypically active concentration (A549-ACTB-RAB5A [1]),lowest phenotypically active concentration (A549-GM130-SQSTM1 [2]),lowest phenotypically active concentration (A549-TUBA1B-RELA [3]),lowest phenotypically active concentration (HepG2-ACTB-RAB5A [4]),lowest phenotypically active concentration (WPMY1-GM130-SQSTM1 [5]),phenotypically active (A549-ACTB-RAB5A [6]),phenotypically active (A549-CANX-COX4),phenotypically active (A549-GM130-SQSTM1 [7]),phenotypically active (A549-TP53BP1-CLTA),phenotypically active (A549-TUBA1B-RELA [8]),phenotypically active (HepG2-ACTB-RAB5A [9]),phenotypically active (HepG2-CANX-COX4),phenotypically active (HepG2-GM130-SQSTM1),phenotypically active (HepG2-TP53BP1-CLTA),phenotypically active (HepG2-TUBA1B-RELA),phenotypically active (WPMY1-ACTB-RAB5A),phenotypically active (WPMY1-CANX-COX4),phenotypically active (WPMY1-GM130-SQSTM1 [10]),phenotypically active (WPMY1-TP53BP1-CLTA),phenotypically active (WPMY1-TUBA1B-RELA)
CCSc1ccc2c(c1)N(CCCN1CCN(C)CC1)c1ccccc1S2 [thiethylperazine],3 µM,3 µM,3 µM,9 µM,9 µM,1 (active),0 (inactive),1 (active),0 (inactive),1 (active),1 (active),0 (inactive),1 (active),0 (inactive),1 (active),1 (active),1 (active),1 (active),1 (active),1 (active)
CN(C)CC(O)Cn1c2ccc(Br)cc2c2cc(Br)ccc21 (stereo not drawn) [Wiskostatin],3 µM,1 µM,1 µM,3 µM,3 µM,1 (active),0 (inactive),1 (active),0 (inactive),1 (active),1 (active),1 (active),1 (active),1 (active),1 (active),1 (active),1 (active),1 (active),1 (active),1 (active)
CC(C)c1c(C(=O)Nc2ccccc2)c(-c2ccccc2)c(-c2ccc(F)cc2)n1CC[C@@H](O)C[C@@H](O)CC(=O)O [atorvastatin],3 µM,,,3 µM,3 µM,1 (active),0 (inactive),0 (inactive),0 (inactive),0 (inactive),1 (active),1 (active),1 (active),1 (active),1 (active),1 (active),1 (active),1 (active),1 (active),1 (active)
CC(C)c1nc(CN(C)C(=O)N[C@H](C(=O)N[C@@H](Cc2ccccc2)C[C@H](O)[C@H](Cc2ccccc2)NC(=O)OCc2cncs2)C(C)C)cs1 [ritonavir],9 µM,9 µM,,,,1 (active),0 (inactive),1 (active),0 (inactive),0 (inactive),0 (inactive),0 (inactive),1 (active),0 (inactive),0 (inactive),0 (inactive),0 (inactive),0 (inactive),0 (inactive),0 (inactive)
COc1ccccc1C(=O)Nc1cc2c(cc1N1CCCC1)n(C)c(=O)n2C,9 µM,9 µM,,,9 µM,1 (active),0 (inactive),1 (active),0 (inactive),0 (inactive),0 (inactive),0 (inactive),0 (inactive),0 (inactive),0 (inactive),1 (active),0 (inactive),1 (active),0 (inactive),0 (inactive)
O=c1cc(-c2ccccc2)oc2cc(O)cc(O)c12 [Chrysin],9 µM,9 µM,,,,1 (active),0 (inactive),1 (active),0 (inactive),0 (inactive),0 (inactive),0 (inactive),0 (inactive),0 (inactive),0 (inactive),0 (inactive),1 (active),0 (inactive),1 (active),0 (inactive)
Nc1ccc(N=Nc2ccccc2)c(N)n1 [phenazopyridine],≤ 0.3 µM,1 µM,,,3 µM,1 (active),0 (inactive),1 (active),0 (inactive),0 (inactive),0 (inactive),0 (inactive),0 (inactive),0 (inactive),0 (inactive),0 (inactive),0 (inactive),1 (active),0 (inactive),0 (inactive)
N#Cc1ccc2ncnc(NCCc3ccccc3)c2c1 [Senexin A],3 µM,3 µM,,,,1 (active),0 (inactive),1 (active),0 (inactive),0 (inactive),0 (inactive),1 (active),0 (inactive),0 (inactive),0 (inactive),1 (active),1 (active),0 (inactive),0 (inactive),1 (active)
CCc1nc(-c2cccc(C)c2)c(-c2ccnc(NC(=O)c3ccccc3)c2)s1,9 µM,9 µM,,9 µM,,1 (active),0 (inactive),1 (active),0 (inactive),0 (inactive),1 (active),1 (active),1 (active),1 (active),1 (active),1 (active),0 (inactive),0 (inactive),0 (inactive),1 (active)
Fc1ccccc1Nc1nc2nonc2nc1Nc1ccccc1F,9 µM,3 µM,9 µM,,,1 (active),0 (inactive),1 (active),0 (inactive),1 (active),0 (inactive),0 (inactive),0 (inactive),1 (active),1 (active),1 (active),1 (active),0 (inactive),0 (inactive),0 (inactive)
CNCC[C@H](Oc1cccc2ccccc12)c1cccs1 [duloxetine],9 µM,,9 µM,,,1 (active),0 (inactive),0 (inactive),0 (inactive),1 (active),0 (inactive),0 (inactive),0 (inactive),0 (inactive),0 (inactive),0 (inactive),0 (inactive),0 (inactive),0 (inactive),0 (inactive)
COc1cc2c(cc1OC)-c1c/c(=N/c3c(C)cc(C)cc3C)n(C)c(=O)n1CC2 [Trequinsin hydrochloride],9 µM,9 µM,,9 µM,9 µM,1 (active),0 (inactive),1 (active),0 (inactive),0 (inactive),1 (active),1 (active),0 (inactive),0 (inactive),0 (inactive),1 (active),1 (active),1 (active),1 (active),1 (active)
CCC(C)(C)C(=O)O[C@H]1C[C@@H](C)C=C2C=C[C@H](C)[C@H](CC[C@@H]3C[C@@H](O)CC(=O)O3)[C@H]21 [Simvastatin],3 µM,,,1 µM,1 µM,1 (active),0 (inactive),0 (inactive),1 (active),0 (inactive),1 (active),1 (active),1 (active),1 (active),1 (active),1 (active),1 (active),1 (active),1 (active),1 (active)
COc1cc(OC)c2c(=O)[nH]c(-c3cc(C)c(OCCO)c(C)c3)nc2c1 [apabetalone],9 µM,9 µM,,9 µM,,1 (active),0 (inactive),1 (active),0 (inactive),0 (inactive),1 (active),1 (active),1 (active),0 (inactive),0 (inactive),0 (inactive),0 (inactive),0 (inactive),1 (active),1 (active)
COc1cc2nccc(Oc3ccc(NC(=O)C4(C(=O)Nc5ccc(F)cc5)CC4)cc3)c2cc1OC,3 µM,3 µM,≤ 0.3 µM,,,1 (active),0 (inactive),1 (active),0 (inactive),1 (active),0 (inactive),0 (inactive),0 (inactive),0 (inactive),0 (inactive),1 (active),0 (inactive),0 (inactive),0 (inactive),0 (inactive)
CC(C)(C)c1ccc(C(O)CCCN2CCC(C(O)(c3ccccc3)c3ccccc3)CC2)cc1 (stereo not drawn) [terfenadine],9 µM,3 µM,,3 µM,3 µM,1 (active),0 (inactive),1 (active),0 (inactive),0 (inactive),1 (active),0 (inactive),0 (inactive),0 (inactive),1 (active),0 (inactive),0 (inactive),1 (active),0 (inactive),1 (active)
O=C(Nc1ccc(CN2CCOCC2)cc1)c1ccc(-c2cccc(Cl)c2)o1,9 µM,,9 µM,,,1 (active),0 (inactive),0 (inactive),0 (inactive),1 (active),0 (inactive),0 (inactive),0 (inactive),0 (inactive),1 (active),0 (inactive),0 (inactive),0 (inactive),0 (inactive),0 (inactive)
CCC(=O)N1CCOc2c(cc(-c3ccc(OC)c(OC)c3)cc2OC[C@H]2CCCN(C)C2)C1,9 µM,,9 µM,9 µM,,1 (active),0 (inactive),0 (inactive),0 (inactive),1 (active),1 (active),1 (active),0 (inactive),0 (inactive),1 (active),0 (inactive),1 (active),0 (inactive),0 (inactive),0 (inactive)
O=C(/C=C/c1ccc2ccccc2n1)c1ccncc1,9 µM,,9 µM,3 µM,9 µM,1 (active),0 (inactive),0 (inactive),0 (inactive),1 (active),1 (active),0 (inactive),1 (active),0 (inactive),1 (active),1 (active),0 (inactive),1 (active),1 (active),1 (active)
Nc1cc(N)c(N)cc1N [FAK Inhibitor 14],3 µM,9 µM,3 µM,,3 µM,1 (active),0 (inactive),1 (active),0 (inactive),1 (active),0 (inactive),0 (inactive),0 (inactive),1 (active),1 (active),1 (active),1 (active),1 (active),1 (active),1 (active)
CNC(=O)c1cc(Oc2ccc(NC(=O)Nc3ccc(Cl)c(C(F)(F)F)c3)c(F)c2)ccn1 [regorafenib],9 µM,,,3 µM,,1 (active),0 (inactive),0 (inactive),1 (active),0 (inactive),1 (active),1 (active),1 (active),1 (active),1 (active),0 (inactive),0 (inactive),0 (inactive),1 (active),0 (inactive)
O=C1c2c(O)cccc2Cc2cccc(O)c21 [anthralin],9 µM,9 µM,,,9 µM,1 (active),0 (inactive),1 (active),0 (inactive),0 (inactive),0 (inactive),0 (inactive),0 (inactive),0 (inactive),0 (inactive),1 (active),0 (inactive),1 (active),0 (inactive),1 (active)

# From the supplement of paper PMC7411054
